The values that follow come from article PMC8384837, “Expanding the binding specificity for RNA recognition by a PUF domain”.

The test deals with PUM1 PUF domain R3-LFS (Homo sapiens, UniProt Q14671 828-1176, C935L;R936F;Q939S). Kind of test: yeast three-hybrid, YBZ-1, SC-Leu-His + 0.5 mM 3-AT, 4 days. Particulars: tags: N-Gal4 AD-HA kept; label: inside an RPR1-promoter hybrid RNA with tandem MS2 sites; ssRNA. In outline:
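A centromeric plasmid in strain YBZ-1 co-expressed Pumilio-1 PUF domain libraries, randomized at the three base-contacting residues of each repeat, with matching RNA elements; the strain carries a LexA–MS2 coat fusion and a HIS3 reporter. After four days on SC-Leu (input) or SC-Leu-His + 0.5 mM 3-AT (selection), the repeat regions were PCR-amplified and Illumina-sequenced. The interaction score is the log change in variant frequency from input to selection, using log2 and a pseudocount of 1 where absent.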
For “GGCUAGAACUAGUGGAUCCCCCGGCGCCCGGCGGCUCGAGCCCGGGUAAGUGUAAGUAGUCUGCAUGCCGCCGGGCGCCAUGCCUGCAGGUCGACUCUAGAAAACAUG”, the binding signal is 6.56 log2 enrichment (interaction score). The figure for “GGCUAGAACUAGUGGAUCCCCCGGCGCCCGGCGGCUCGAGCCCGGGUAAGUGUAAUUAGUCUGCAUGCCGCCGGGCGCCAUGCCUGCAGGUCGACUCUAGAAAACAUG” is 4.38 log2 enrichment (interaction score).

Turning to “GGCUAGAACUAGUGGAUCCCCCGGCGCCCGGCGGCUCGAGCCCGGGUAAGUGUAAAUAGUCUGCAUGCCGCCGGGCGCCAUGCCUGCAGGUCGACUCUAGAAAACAUG”, the binding signal is 3.98 log2 enrichment (interaction score).
